We go through 36 compounds from PubChem BioAssay (NCATS).

Where “and” joins values, the source holds several entries; their conditions need not be identical. Equal values may be shown once. Inconclusive results are not listed. Calls of active or inactive are those of the source. Unless noted, the call rests on the fitted dose curve. Residues, ends and D or L forms follow the SMILES beside them.

Experiment [1] deals with Bile acid receptor (Homo sapiens) (UniProt Q96RI1). Briefly: qHTS assay for small molecule antagonists of farnesoid X receptor signaling (AID 588526). Further: on the % scale 0 is the no-effect control and ±100 the full control effect. In a few lines:
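Concentration-response titrations were fitted to the Hill equation for half-maximal inhibition and maximal response, with data normalised to 50 uM chenodeoxycholic acid and DMSO control wells. Cells: FXR-UAS-bla HEK293T, dialyzed FBS.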
(qHTS replaces the single test concentration by a dilution series.)

For experiment [2], the target named is Glucocorticoid receptor (Homo sapiens) (UniProt P04150). Kind of experiment: qHTS assay for small molecule antagonists of glucocorticoid receptor signaling (AID 588533; active means well fitted inhibition curve with a large enough effect in the signal ratio, with a control signal flat, not every such curve was filed as active; the % refers to the signal ratio;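 further: cells stimulated with 2 nM dexamethasone as agonist; on the % scale 0 is the no-effect control and ±100 the full control effect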). In a few lines: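 Antagonist-mode qHTS: compound titrations added to GRE-bla HeLa cells, then dexamethasone 2 nM final; 18 h, 37 C. CCF4 FRET fluorescence normalized to dexamethasone and DMSO; IC50 from Hill fit.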

Experiment [3] deals with Peroxisome proliferator-activated receptor delta (Homo sapiens) (UniProt Q03181). Briefly: qHTS assay for small molecule agonists of peroxisome proliferator-activated receptor delta signaling (AID 588534).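 Further: 0% = DMSO basal wells and 100% = positive control agonist at 10 µM.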 A digest of the protocol:
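Cell-based beta-lactamase reporter assay run in agonist mode: cells seeded and incubated 5 hrs at 37 C, compounds added and incubated 18 hrs at 37 C. CCF4 dye fluorescence read after 2 hrs at RT; EC50 and efficacy from Hill fits.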

Experiment [4] can be described thus: qHTS assay for small molecule antagonists of peroxisome proliferator-activated receptor delta signaling (AID 588535).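 Further: cells co-treated with a PPAR-delta agonist as stimulator during compound exposure.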 Conditions: HEK293T PPARd-UAS-bla, beta-lactamase FRET ratio, 18 h; 460 nm channel. In a few lines:
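GeneBLAzer PPAR-delta-UAS-bla HEK293T cells in medium with 2% charcoal/dextran FBS were preincubated 5 hrs at 37 C, then given compounds, incubated 18 hrs at 37 C, and read by CCF4 beta-lactamase fluorescence; IC50 from Hill fits.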

Experiment [5] deals with Bile acid receptor (Homo sapiens) (UniProt Q96RI1). Kind of experiment: qHTS assay for small molecule agonists of farnesoid X receptor signaling (AID 588527).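 Further: series mostly up to about 77 µM; 0% = vehicle basal and 100% = reference agonist.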 Conditions: HEK293T FXR-UAS-bla, beta-lactamase ratio, 16 h; stronger effect = higher value. In a few lines: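 Quantitative HTS used FXR-UAS-bla HEK293T cells with 16 h compound incubation at 37 C. EC50 values came from concentration-response curves normalized to chenodeoxycholic acid.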

Experiment [6] deals with Glucocorticoid receptor (Homo sapiens) (UniProt P04150). Kind of experiment: qHTS assay for small molecule agonists of glucocorticoid receptor signaling (AID 588532; active means well fitted curve in the direction sought with a large enough effect in the signal ratio, with a control signal flat; the % refers to the signal ratio;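 further: 100% = dexamethasone at 0.1 µM and 0% = DMSO only wells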). Conditions: HeLa MMTV-bla, beta-lactamase ratio, agonist, 18 h; stronger effect = higher value; percent of dexamethasone control, DMSO zero. A digest of the protocol:
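Stimulation of a glucocorticoid response element-driven beta-lactamase gene was measured in HeLa cells. Responses were scaled between DMSO basal and 0.1 uM dexamethasone, then fitted for half-maximal stimulation.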

Chain of Glucocorticoid receptor (Homo sapiens) (P04150 whole entry, looked up): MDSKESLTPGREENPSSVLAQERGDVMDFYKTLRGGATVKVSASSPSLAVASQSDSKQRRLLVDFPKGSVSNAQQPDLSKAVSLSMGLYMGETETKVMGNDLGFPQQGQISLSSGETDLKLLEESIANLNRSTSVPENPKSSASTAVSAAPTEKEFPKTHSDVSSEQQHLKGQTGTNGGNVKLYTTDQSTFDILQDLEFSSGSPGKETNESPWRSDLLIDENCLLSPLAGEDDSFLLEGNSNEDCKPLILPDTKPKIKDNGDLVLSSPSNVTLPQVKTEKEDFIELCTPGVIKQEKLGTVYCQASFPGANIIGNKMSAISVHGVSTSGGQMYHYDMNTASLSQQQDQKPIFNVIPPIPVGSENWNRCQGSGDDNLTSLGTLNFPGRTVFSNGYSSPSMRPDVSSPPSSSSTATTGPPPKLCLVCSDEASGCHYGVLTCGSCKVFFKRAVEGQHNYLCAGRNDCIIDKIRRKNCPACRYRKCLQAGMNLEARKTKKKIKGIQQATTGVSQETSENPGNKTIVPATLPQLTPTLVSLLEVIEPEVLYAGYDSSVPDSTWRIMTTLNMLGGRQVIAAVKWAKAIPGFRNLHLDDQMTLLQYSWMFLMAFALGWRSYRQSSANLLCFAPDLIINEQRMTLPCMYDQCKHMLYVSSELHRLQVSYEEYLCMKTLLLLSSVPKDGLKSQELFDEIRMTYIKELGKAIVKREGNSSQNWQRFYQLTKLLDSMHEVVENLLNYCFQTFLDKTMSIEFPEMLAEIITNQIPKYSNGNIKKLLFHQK
Chain of Peroxisome proliferator-activated receptor delta (Homo sapiens) (Q03181 whole entry, looked up): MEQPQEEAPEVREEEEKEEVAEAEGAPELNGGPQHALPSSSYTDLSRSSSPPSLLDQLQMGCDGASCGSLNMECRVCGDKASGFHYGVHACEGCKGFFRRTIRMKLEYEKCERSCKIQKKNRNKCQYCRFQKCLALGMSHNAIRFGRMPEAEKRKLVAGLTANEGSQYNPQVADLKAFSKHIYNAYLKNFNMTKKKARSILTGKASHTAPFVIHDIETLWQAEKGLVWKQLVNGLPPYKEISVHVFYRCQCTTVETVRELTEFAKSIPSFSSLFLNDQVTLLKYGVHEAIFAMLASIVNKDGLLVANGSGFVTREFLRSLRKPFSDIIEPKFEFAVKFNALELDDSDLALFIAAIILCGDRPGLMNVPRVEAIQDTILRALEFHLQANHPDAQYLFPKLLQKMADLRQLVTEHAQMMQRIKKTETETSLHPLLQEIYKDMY
Chain of Bile acid receptor (Homo sapiens) (Q96RI1 whole entry, looked up): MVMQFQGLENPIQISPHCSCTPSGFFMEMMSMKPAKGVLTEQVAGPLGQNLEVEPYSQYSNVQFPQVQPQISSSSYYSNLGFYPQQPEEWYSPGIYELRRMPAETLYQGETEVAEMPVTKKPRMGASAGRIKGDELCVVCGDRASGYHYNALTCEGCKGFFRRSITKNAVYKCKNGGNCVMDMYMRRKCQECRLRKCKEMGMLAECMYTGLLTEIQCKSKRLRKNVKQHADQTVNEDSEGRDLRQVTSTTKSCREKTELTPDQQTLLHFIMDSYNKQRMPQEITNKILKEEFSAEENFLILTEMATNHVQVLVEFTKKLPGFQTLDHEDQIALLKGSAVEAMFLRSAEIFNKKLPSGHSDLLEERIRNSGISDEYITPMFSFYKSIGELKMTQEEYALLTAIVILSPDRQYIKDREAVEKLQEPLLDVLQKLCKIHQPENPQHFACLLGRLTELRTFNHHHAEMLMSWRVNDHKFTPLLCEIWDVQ

Regarding `Nc1nc(N)nc(NC2CC2)n1`, the Potency entry in experiment [1] and in experiment [2] was “inactive” in each case. For the same compound, in experiment [3], the call was inactive. Besides, in experiment [4], the max response stood at 47%.

Turning to `CC(C)=CCC/C(C)=C/CO`, the activation in experiment [5] was 0.54% (inactive). Take `CN=C(NC#N)NCCSCc1nc[nH]c1C`: the activation in experiment [5] is 1.62% (inactive). Also, the result in experiment [3] was inactive.

Turning to `Cc1c(C)c2c(c(C)c1O)CCC(C)(COc1ccc(CC3SC(=O)NC3=O)cc1)O2` (stereo not given), in experiment [5], the activation is 9.23% (inactive). Same read-out and setting: the result for `O=C(O)c1ccc(S(=O)(=O)N(Cl)Cl)cc1` reads 0.222% (inactive); that for `CCCc1c(OCCCCc2nn[nH]n2)ccc(C(C)=O)c1O`, 7.75% (inactive). In the case of `c1ccc2sc(SSc3nc4ccccc4s3)nc2c1`, the activation in experiment [5] is 4.39% (inactive). The compound was called inactive in experiment [3]. The like results for `CC(=O)Nc1ccccc1` were, in that order, 3.71% (inactive) and “inactive”. As to `COc1ccc2[nH]cc(CCNC(C)=O)c2c1`, in experiment [5], the activation is 0.0339% (inactive) and -2.2% (inactive) and -1.63% (inactive). Also, the compound was classed as inactive in experiment [3]. Consider `Cc1cc(C)nc(NS(=O)(=O)c2ccc(N)cc2)n1`, for which the activation in experiment [5] was 1.04% (inactive) and -0.0754% (inactive). In the case of `CC(O)C(=O)O` (stereo not given), the activation in experiment [5] was -0.922% (inactive). Still for that read-out and setting: for `CN(C)c1ccc2nc3ccc(=[N+](C)C)cc-3sc2c1` the value was -2.46% (inactive); for `CCCCOC(=O)c1ccc(O)cc1`, 2.27% (inactive). For the compound `COc1c2occc2cc2ccc(=O)oc12`, in experiment [5], the activation was 0.341% (inactive) and 4.08% (inactive). Also, the result in experiment [3] was inactive. On to `Oc1ccccc1`, for which the activation in experiment [5] was 0.295% (inactive) and -0.629% (inactive) and -5.57% (inactive). In addition, in experiment [3], the compound was called inactive. As to `Cc1cc(NS(=O)(=O)c2ccc(N)cc2)no1`, the activation in experiment [5] is -1.53% (inactive). On to `S=P(N1CC1)(N1CC1)N1CC1`, for which, in experiment [5], the activation is 4.46% (inactive). Moreover, the compound was classed as inactive in experiment [3]. Consider `Nc1ccc(S(=O)(=O)c2ccc(N)cc2)cc1`, for which the activation in experiment [5] was 5.45% (inactive) and -0.614% (inactive). The compound was called inactive in experiment [3]. With `Cc1cc(=O)n(-c2ccccc2)n1C`, the activation in experiment [5] was 1.08% (inactive). For `COc1cc(C=O)ccc1O`, the activation in experiment [5] was -1.98% (inactive) and -0.968% (inactive). Still for that read-out and setting: the result for `COC(=O)[C@H](Cc1ccccc1)NC(=O)[C@@H](N)CC(=O)O` (H-Asp-Phe-OMe) reads -0.395% (inactive) and 1.51% (inactive). With `CC(=O)c1ccc(S(=O)(=O)NC(=O)NC2CCCCC2)cc1`, the activation in experiment [5] was -2.29% (inactive) and -1.81% (inactive). Further, the compound was classed as inactive in experiment [3]. Turning to `Nc1nc(Cl)nc2c1ncn2[C@H]1C[C@H](O)[C@@H](CO)O1`, the activation in experiment [5] was -0.12% (inactive). Regarding `Cc1ncc(CO)c(CO)c1O`, the activation in experiment [5] is -0.349% (inactive). Besides, the outcome in experiment [3] was inactive.

As for `CCCCCCCC(=O)OCC(COC(=O)CCCCCCC)OC(=O)CCCCCCC`, the activation in experiment [5] is -2.1% (inactive). Moreover, the result in experiment [3] was inactive. Take `O=C(c1ccccc1)c1ccccc1`: the activation in experiment [5] was -1.37% (inactive) and -0.544% (inactive). In experiment [3], the compound was called inactive. In the case of `CC(C)(C)CC(C)(C)c1ccc(OCCOCC[N+](C)(C)Cc2ccccc2)cc1`, the activation in experiment [5] is -1.62% (inactive). As for `O=c1[nH]c(=O)n([C@H]2C[C@H](O)[C@@H](CO)O2)cc1Br`, in experiment [5], the activation was -3.6% (inactive). Also, the result in experiment [3] was inactive. Take `CCOC(=O)c1ccc(O)cc1`: the activation in experiment [5] is 0.927% (inactive). In addition, in experiment [3], the call was inactive. Consider `COc1ccc(C(=O)c2ccccc2)c(O)c1`, for which the activation in experiment [5] was -3.45% (inactive) and -6.15% (inactive). In addition, the outcome in experiment [3] was inactive. Regarding `CC(=O)O[C@]1(C(C)=O)CC[C@H]2[C@@H]3C[C@H](C)C4=CC(=O)CC[C@]4(C)[C@H]3CC[C@@]21C`, in experiment [5], the activation was 0.881% (inactive).

As to `O=C1c2ccccc2C(=O)C1C(=O)C(c1ccccc1)c1ccccc1`, the activation is -2.98% (inactive) in experiment [5] and -2.9% (inactive) in experiment [6].

Turning to `O=c1c(-c2ccc(O)cc2)coc2cc(O)cc(O)c12`, the activation in experiment [5] was -3.37% (inactive). In the case of `O=C(O)Cc1cccc2ccccc12`, the activation in experiment [5] was -0.869% (inactive) and 1.54% (inactive). Turning to `CCCC(C)(COC(N)=O)COC(N)=O`, in experiment [2], the Potency result is “inactive”. Take `Nc1ccccc1`: the Potency entry in experiment [2] was “inactive”.
